In the supplement of paper PMC6555819:

Experiments:
Assay in all cases: PBM binding z-score (relative to random genomic background probes); higher = stronger binding; sequences stand for … in GC…GCGATTGACAGCGTAGAATGAAGG
[1] = tested on: PPARg:RXRa DBDmut IVT, anti-RXR (DBD mutation: RXRa K156A/R161A, NR concentration 270 nM, RXRa partner concentration 90 nM)
Summary of the method: (§1)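 Scanned fluorescence from custom Agilent 4×180K protein-binding microarrays was regression-normalized. Binding z-scores use random background probes as reference. Ligand-free nuclear receptor dimers were incubated on the arrays for 1 h and detected with antibodies against each partner (one per run).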

[2] = tested on: PPARg:RXRa IVT, anti-PPARg (NR concentration 270 nM, RXRa partner concentration 90 nM)
Summary of the method: as §1

[3] = tested on: PPARg DBDmut IVT, anti-PPARg (DBD mutation: PPARg1 K132A/R137A, NR concentration 270 nM)
Summary of the method: as §1

[4] = tested on: PPARg homodimer (NR concentration 180 nM)
Summary of the method: as §1

[5] = tested on: PXR:RXRa (NR concentration 270 nM, RXRa partner concentration 90 nM)
Summary of the method: as §1

[6] = tested on: PXR homodimer (NR concentration 270 nM)
Summary of the method: as §1

[7] = tested on: RARa:RXR (NR concentration 270 nM, RXRa partner concentration 90 nM)
Summary of the method: as §1

[8] = tested on: RARa homodimer (NR concentration 270 nM)
Summary of the method: as §1

[9] = tested on: RARb:RXRa (NR concentration 270 nM, RXRa partner concentration 90 nM)
Summary of the method: as §1

[10] = tested on: RARb homodimer (NR concentration 270 nM)
Summary of the method: as §1

[11] = tested on: RARg:RXRa (NR concentration 270 nM, RXRa partner concentration 90 nM)
Summary of the method: as §1

[12] = tested on: RARg homodimer (NR concentration 270 nM)
Summary of the method: as §1

[13] = tested on: RXRa DBDmut IVT, anti-RXR (DBD mutation: RXRa K156A/R161A, NR concentration 90 nM)
Summary of the method: as §1

[14] = tested on: RXRa homodimer (NR concentration 180 nM)
Summary of the method: as §1

[15] = tested on: THRa:RXRa (NR concentration 90 nM, RXRa partner concentration 90 nM)
Summary of the method: as §1

[16] = tested on: THRa homodimer (NR concentration 90 nM)
Summary of the method: as §1

[17] = tested on: VDR homodimer (NR concentration 270 nM)
Summary of the method: as §1

| Sequence | PBM binding z-score [1] | PBM binding z-score [2] | PBM binding z-score [3] | PBM binding z-score [4] | PBM binding z-score [5] | PBM binding z-score [6] | PBM binding z-score [7] | PBM binding z-score [8] | PBM binding z-score [9] | PBM binding z-score [10] | PBM binding z-score [11] | PBM binding z-score [12] | PBM binding z-score [13] | PBM binding z-score [14] | PBM binding z-score [15] | PBM binding z-score [16] | PBM binding z-score [17] |
| --- | --- | --- | --- | --- | --- | --- | --- | --- | --- | --- | --- | --- | --- | --- | --- | --- | --- |
| CGAACTACGTCAAAGGACAGTGAAAGGCGACGTA | -0.332 | -0.152 | -0.567 | -0.204 | -0.445 | -0.202 | -0.353 | -0.431 | 1.14 | 0.995 | 0.411 | 0.951 | -0.164 | 0.202 | 0.0886 | -0.314 | -0.351 |
| CGAACTAGATCAAAGGACAGTGAAAGGCGACGTA | 1.68 | 1.44 | -0.617 | 0.388 | -0.456 | -0.201 | -0.579 | 0.383 | 0.915 | 0.779 | 0.0763 | 0.823 | -0.208 | -0.0824 | 0.0238 | -0.506 | 0.0452 |
| CGAACTAGGTCAAAGGACAGTGATAGGCGACGTA | 8.07 | 8.07 | 0.359 | 1.45 | 1.14 | -0.148 | 2.05 | 0.153 | 3.95 | 3.06 | 3.97 | 4.98 | 1.56 | 3.26 | 2.56 | 0.594 | 0.324 |
| CGAACTAGTTCAAAGGACAGTGAAAGGCGACGTA | 0.0129 | 0.499 | -0.185 | 0.158 | 0.27 | 0.322 | 0.253 | 0.148 | 1.91 | 1.43 | 1.25 | 1.73 | 2.02 | 0.848 | 0.426 | -0.6 | 0.808 |
| CGAACTAGGTCACCAGGACAGTAAAGAGGTTGGA | 8.12 | 8.87 | 5.2 | 2.63 | 1.66 | 0.231 | 2.62 | 0.29 | 4.12 | 3.58 | 4.57 | 5.2 | 1.79 | 3.38 | 3.29 | 1.86 | 0.977 |
| CGAACTAGGTCACCAGGACACTGAAGAGGTTGGA | 8.03 | 8.93 | 1.04 | 1.58 | 2.02 | 0.353 | 2.73 | 0.625 | 4.22 | 3.48 | 4.62 | 5.4 | 1.56 | 3.65 | 3.83 | 2.39 | 0.607 |
| CGGACTAGGTCAAAGGACAGTGAAAGGCGACGTA | 7.7 | 7.9 | 0.294 | 1.67 | 1.11 | -0.218 | 2.41 | 0.208 | 3.69 | 2.91 | 3.97 | 4.51 | 1.33 | 3.02 | 2.57 | 0.589 | 0.288 |
| ATATGTAGGTTAGGGTGATTCAGAAAGTAGGGAA | 6.7 | 6.39 | 1.41 | 2.93 | 1.04 | 1.31 | 1.3 | 1.25 | 1.38 | 1.48 | 0.779 | 0.813 | 0.979 | 1.02 | 2 | 1.65 | 0.713 |
| ATATGTAGGTTACGGTCATTCAGAAAGTAGGGAA | 7.69 | 8.18 | 1.83 | 2.04 | 0.971 | 0.516 | 1.47 | 0.836 | 2.89 | 2.42 | 2.34 | 2.47 | 0.852 | 1.64 | 2.08 | 0.831 | 0.93 |
| ATATGTAGGTTAGGTTCATTCAGAAAGTAGGGAA | 6.23 | 5.61 | 2.4 | 1.77 | 2.89 | 2.26 | 2.24 | 1.68 | 1.5 | 1.29 | 1.47 | 1.35 | 3.43 | 2.17 | 1.8 | 0.787 | 5.47 |
| CGAACTAGGTCACCAGGACAGTGACGAGGTTGGA | 8.26 | 8.82 | 1.73 | 1.63 | 1.66 | -0.0254 | 2.69 | 0.339 | 4.38 | 3.61 | 4.59 | 5.52 | 1.22 | 3.43 | 3.55 | 1.99 | 0.698 |
| CGAACTAGGGCAAAGGACAGTGAAAGGCGACGTA | 7.08 | 6.68 | 0.104 | 0.584 | -0.478 | -0.625 | -0.393 | -0.727 | 2 | 1.44 | 1.1 | 1.87 | 0.227 | -0.0436 | 0.0548 | -0.953 | -0.515 |
| ATATGTAGGTTAGGGTCCTTCAGAAAGTAGGGAA | 6.21 | 6.11 | 1.93 | 1.37 | 0.573 | 0.477 | 0.72 | 0.953 | 1.03 | 0.958 | 0.561 | 0.821 | 0.642 | 0.851 | 1.21 | 0.898 | 0.793 |
| CGAACTAGGTCACTAGGACAGTGAAGAGGTTGGA | 7.81 | 8.81 | 2.32 | 1.48 | 0.625 | 0.00587 | 1.68 | 0.195 | 3.62 | 3.02 | 3.58 | 4.16 | 1.22 | 2.07 | 2.71 | 0.967 | 0.00359 |
| CGAACTAGGTCAAAGGACAGTGAAAGGCGACGTA | 7.94 | 8.4 | 3.54 | 2.15 | 1.21 | -0.123 | 2.12 | -0.0827 | 3.99 | 2.83 | 3.94 | 4.27 | 1.3 | 3.33 | 2.58 | 0.464 | 0.47 |
| CGAACTAGGTCATCAGGACAGTGAAGAGGTTGGA | 7.93 | 8.18 | 0.121 | 1.34 | 1.32 | 0.123 | 2.27 | 0.72 | 3.9 | 3.22 | 4.14 | 4.73 | 1.67 | 2.99 | 3.38 | 1.97 | 0.876 |
